Source: PubChem
Only some compounds are listed: those with a hit (about 3.4% of all), similar ones and a draw of the others.
GPR151 ag: activators of human GPR151 | Q8TDV0 | PathHunter beta-arrestin GPR151 cells, luminescence | activation, % at 11.2 µM | 1% of 650,000 active; in the data active = activation above about 4.9%;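 also: 0% = median of compound wells and 100% = cells with positive control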
TEAD-YAP block: TEAD-YAP interaction inhibition; HEK-TIYL cells, TEAD-Gal4/YAP UAS-luciferase luminescence; inhibition, % at 9.12 µM; 1.4% of 640,000 active; AID 1259422; in the data active = inhibition above about 32%;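 also: 0% = median of test compound wells and 100% = reference inhibitor wells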
FBW7 activator: human FBW7 E3 ligase activation, primary screen; Q969H0; AlphaScreen FBW7–phospho-cyclin E peptide binding, activator screen; normalized activity (activation), % at 26.1 µM; 0.13% of 650,000 active; AID 1259310; in the data active = normalized activity above about 1.9%;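 also: purified mutant Fbw7 with reduced substrate affinity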
MITF primary: inhibitors of human MITF; inhibition, % at 2.6 µM; AID 1259374; 0.91% of 650,000 active; O75030; AlphaScreen MITF homodimerization, bead proximity signal; in the data active = inhibition above about 50%;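 also: 0% = vehicle wells with protein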
GPR151 confirm: human GPR151 activation, confirmation screen; shares compounds with GPR151 ag; GPR151 PathHunter beta-arrestin cells, luminescence, 90 min; % of EA-reagent control over plate median; activation, % at 11.2 µM; 6,700 tested, under 10 active;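 active = mean percent activation across replicates above the confirmation screen cutoff of 4.91%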
GPR119 ag: GPR119 activation, counter-screen for GPR151 activators; shares compounds with GPR151 ag; activation, % at 11.2 µM; GPR119 PathHunter beta-arrestin cells, luminescence, 90 min; 0 = compound-well median, 100 = enzyme-acceptor control; 0.3% of 6,700 active;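 active = mean percent activation in the counterscreen above 29.09%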;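 also: counterscreen on off-target GPR119 to flag nonselective hits from the GPR151 activator screen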
Target sequence (Q8TDV5 whole entry, looked up): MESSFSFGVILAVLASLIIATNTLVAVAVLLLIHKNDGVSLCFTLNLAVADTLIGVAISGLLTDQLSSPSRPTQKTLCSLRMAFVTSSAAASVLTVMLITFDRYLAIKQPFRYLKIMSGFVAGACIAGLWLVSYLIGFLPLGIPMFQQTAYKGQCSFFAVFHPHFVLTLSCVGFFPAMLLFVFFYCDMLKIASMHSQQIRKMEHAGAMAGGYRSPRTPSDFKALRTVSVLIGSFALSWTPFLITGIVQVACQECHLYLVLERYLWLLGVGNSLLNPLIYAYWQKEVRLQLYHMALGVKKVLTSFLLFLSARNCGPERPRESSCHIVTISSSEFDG
Numbers without * were called inactive; / = not tested or not shown; ! = not confirmed by another sample.

SMILES	GPR151 ag	TEAD-YAP block	FBW7 activator	MITF primary	GPR151 confirm	GPR119 ag
CC(C)=C/C(C)=N/Nc1ccc(S(N)(=O)=O)cc1[N+](=O)[O-]	4.9*	4	0	-3	-1	-9
CC(C)(C)C1=Nc2ccccc2NC(=O)C1	0	-4	0	13	/	/
O=C(Nc1ccc2oc(=O)ccc2c1)c1cc(I)ccc1Cl	3	21	0	-2	/	/
Cc1ccc(-c2cc(C(F)(F)F)n3ncc(C(=O)OC(C)C)c3n2)cc1	5.4*	9	0	-5	0	13
O=C(Cc1ccsc1)NCC1Cc2c(F)ccc(-c3ccncc3)c2O1 (stereo not drawn)	17*	24	0	3	0	2
CN(C)/C=C1\N=C(c2ccccc2F)OC1=O	6.9*	-12	0	7	1	9
CN(C)C(=O)CSc1nnc(-c2ccc3c(c2)OCO3)n1C	0	-6	0	1	/	/
CCOc1ccc(NC(=O)COc2ccc(C3C(C#N)=C(N)Oc4n[nH]c(C)c43)cc2)cc1 (stereo not drawn)	0	-7	0	-2	/	/
CC(=O)C1=C(O)C(=O)N(CCNCCO)C1c1ccc(Cl)cc1 (stereo not drawn)	0	8	0	1	/	/
COc1ccc(-c2cn3c(C(=O)N4CCN(c5ccccc5OC)CC4)csc3n2)cc1	0	-8	0	2	/	/
CC(C)=CC[C@@H](O)C1=CC(=O)c2c(O)ccc(O)c2C1=O	10.0*!	8	0	75*!	0	2
COc1ccc(/C=C2\C=C(c3ccccc3)N(c3ccc(-c4ccccc4)cc3)C2=O)cc1	7.0*	8	0	7	1	6
CCOC(=O)c1c(NC(=O)COc2c(F)c(F)cc(F)c2F)sc2c1CCCC2	5.0*	8	1	13	1	9
N#CC1=C(N)Oc2n[nH]c(-c3ccccc3)c2C1c1ccc([N+](=O)[O-])cc1Cl (stereo not drawn)	1	-20	0	1	/	/
COc1ccc2c(c1)c(C(=O)O)c(C)n2CCc1ccc(OC)c(OC)c1	5.6*	-11	0	7	1	2
C1CN(c2nc3nonc3nc2N2CCSCC2)CCO1	8.9*	0	0	4	1	-1
CCc1c(C(=O)Nc2ccc(C)c(F)c2)[nH]c(C)c1C(C)=O	12*	-12	0	2	-1	-8
O=C(CSc1nnc2scc(-c3ccccc3)n12)N1CCCCCC1	-2	-3	1	21	/	/
COc1ccc(-c2csc(/C(C#N)=C/Nc3ccc(F)c([N+](=O)[O-])c3)n2)cc1OC	5.2*	1	0	-3	3	8
COc1ccc(CCn2c(C)c(C(C)=O)c3cc(OC(=O)c4cccc(Cl)c4)ccc32)cc1OC	-1	-6	0	-2	/	/
C[C@H]1C[C@@H]2[C@H]([C@@H](O)C[C@@]3(C)[C@H]2CC[C@]3(O)C(=O)CO)[C@@]2(C)C=CC(=O)C=C12	6.9*!	/	0	3	0	0
CC(C)CC(=O)NCC1Cc2c(F)ccc(-c3ccncc3)c2O1 (stereo not drawn)	-1	1	0	6	/	/
COC(=O)c1cnn2c(C(F)(F)F)cc(-c3ccc(C)cc3)nc12	0	-10	0	-4	/	/
Cc1oc(-c2ccc(Cl)cc2)nc1CS(=O)CC(=O)NC1CCCCC1 (stereo not drawn)	8.3*	-3	0	12	1	-3
C=CCn1c(SCC(=O)Nc2c(C)cc(C)cc2[N+](=O)[O-])nnc1-c1cccnc1	1	7	1	16	/	/
SMILES	GPR151 ag	TEAD-YAP block	FBW7 activator	MITF primary	GPR151 confirm	GPR119 ag
Cc1ccc(N2Cc3ccncc3C2=O)c(Cl)c1	2	14	0	-10	/	/
NS(=O)(=O)c1ccc(CCNC(=O)CN2C(=O)C3C4C=CC(C4)C3C2=O)cc1 (stereo not drawn)	8.1*	6	0	14	0	-11
Cc1ccc(-c2noc(CCC(=O)N3CCCCC3C)n2)cc1 (stereo not drawn)	1	-10	0	1	/	/
CCn1c(Cc2ccccc2)nnc1SCC(=O)N1CCCC(C)C1 (stereo not drawn)	0	-4	0	-13	/	/
CC1=C(C(=O)Nc2ccccc2)C(c2ccc(F)cc2)n2c(s/c(=C\c3ccc4c(c3)OCO4)c2=O)=N1 (stereo not drawn)	1	-4	0	19	/	/
O=C(Nc1nc2n(n1)C(c1ccc(F)cc1)CC(c1ccccc1)N2)c1cccnc1 (stereo not drawn)	5.7*	13	0	3	0	4
